Screening data deposited in PubChem by National Center for Advancing Translational Sciences (NCATS).
Glioma ERSR ind: ER stress response induction in glioma | U87-MG GRP78 promoter luciferase reporter, 16 h | Potency, µM, for the others: at the top dose activation, most hits filed as activators | 420,000 tested, 0.02% active; note: series mostly up to about 76 µM; % of control where 0% means no effect; nearly all actives have a fitted effect of over 35% in size
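Stably transfected U87-MG human glioma cells carrying a GRP78-based luminescent sensor were seeded at 1000 cells/well, pin-dosed with compounds and incubated 16 h. Luciferase reagent was then added, and end-point luminescence was read after 10 min at room temperature.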
Sfp inh: Sfp phosphopantetheinyl transferase inhibition; 310,000 tested, 3.5% active; Q9F4F7; Potency, µM, for the others: largest response in the series, negative = inhibition, usual class: inhibitors; Biochemical Sfp PPTase activity, qHTS;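 note: the enzyme is Sfp with the accession as filed and its product quenches rhodamine fluorescence; 0% = enzyme reaction without inhibitor and -100% = no enzyme wells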
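Compounds were incubated with enzyme (final 15 nM) for 15 min at room temperature before substrate addition started the reaction. Fluorescence at 525 nm excitation, 598 nm emission was recorded immediately and after 30 minutes.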
VDR inhibitor: inhibitors of human vitamin D receptor. P11473. VDR-SRC2-3 peptide fluorescence polarization, 2 h. Potency, µM, for inactives: max response, negative = inhibition, actives largely listed as inhibitors. 400,000 tested, 0.93% active; note: % is set by controls: 0 for no effect and ±100 for the full control effect
Target sequence (P11473 whole entry, looked up): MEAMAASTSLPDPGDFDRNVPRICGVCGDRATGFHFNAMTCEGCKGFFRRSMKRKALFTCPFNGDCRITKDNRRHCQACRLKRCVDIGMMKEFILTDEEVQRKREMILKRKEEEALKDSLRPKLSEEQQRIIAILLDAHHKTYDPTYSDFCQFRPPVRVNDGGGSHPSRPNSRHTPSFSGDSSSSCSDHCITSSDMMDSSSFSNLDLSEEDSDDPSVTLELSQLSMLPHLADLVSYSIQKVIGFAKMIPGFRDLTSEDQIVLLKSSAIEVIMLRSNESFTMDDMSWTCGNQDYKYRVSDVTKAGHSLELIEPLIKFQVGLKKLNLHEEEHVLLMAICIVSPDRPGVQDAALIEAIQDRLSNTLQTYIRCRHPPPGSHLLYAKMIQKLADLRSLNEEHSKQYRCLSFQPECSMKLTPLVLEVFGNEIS
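Compounds are added to VDR with labelled SRC2-3 coactivator peptide and held 2 h at room temperature. Inhibition of the VDR–peptide interaction is then read as a change in fluorescence polarization.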
12-LOX inh: ALOX12 (human) lipoxygenase inhibition. 580,000 tested, 1.1% active. AID 1671190. Potency, µM (highest dose often 108 µM), for inactives: at the highest dose activity change, negative = inhibition, usual class: inhibitors. P18054. purified 12hLO, xylenol orange hydroperoxide absorbance; note: % is set by controls: 0 for no effect and ±100 for the full control effect
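Purified human 12hLO at 150 nM in 25 mM Hepes, 0.01% Triton X-100, pH 7.0, preincubated 15 min at room temperature with compound. Reaction started with 40 uM arachidonic acid, 30 min at room temperature. Hydroperoxide measured by Fe-xylenol orange, 573/405 nm absorbance ratio.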
G9a block: blocks human histone lysine methyltransferase G9a. Q96KQ7. G9a H3K9 monomethylation, AlphaScreen, 2 h. Potency, µM (series often up to 102 µM), inactives show at the top dose activity, negative = inhibition, most hits filed as inhibitors. 350,000 tested, 8.8% active; note: % is set by controls: 0 for no effect and ±100 for the full control effect; nearly all actives have a fitted effect of over 75% in size
Target sequence (Q96KQ7 913-1193 limits assumed): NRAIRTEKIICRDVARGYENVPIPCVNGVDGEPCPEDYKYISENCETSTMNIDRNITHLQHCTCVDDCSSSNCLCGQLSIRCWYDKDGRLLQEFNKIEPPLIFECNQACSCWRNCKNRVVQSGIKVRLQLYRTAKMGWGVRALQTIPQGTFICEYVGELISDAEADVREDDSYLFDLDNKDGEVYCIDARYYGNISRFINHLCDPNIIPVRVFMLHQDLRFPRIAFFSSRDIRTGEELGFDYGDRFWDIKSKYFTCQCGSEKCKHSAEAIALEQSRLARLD
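AlphaScreen detection with an anti-monomethyl H3K9 antibody quantified product after a 2 h room-temperature reaction containing 500 nM biotinylated H3K9 peptide, 20 µM SAM and 20 nM enzyme, which had been preincubated 15 min with compound.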
* marks the source's active call; other numbers are inactive results; ? = inconclusive; . = no result given; ! = not confirmed by another sample; [ ] = remark or other dose. The sample as a whole holds a higher share of hits than the screen did. Calls come from the whole dose curve; as a rule, active = well fitted curve in the direction sought with a large enough effect; inconclusive = small, poorly fitted or top-dose-only effect, or another doubt; inactive = no such curve, though single readings can be large; an effect the other way counts as inactive or inconclusive. Potency is the fitted concentration of half-maximal effect.

SMILES | Glioma ERSR ind | Sfp inh | VDR inhibitor | 12-LOX inh | G9a block
CCCCC1CCC(C(=O)Nc2c(C(C)C)cccc2C(C)C)CC1 (stereo not drawn) | . | . | . | 25% | .
O=S(=O)(NCCc1cn2ccccc2n1)c1ccc(Cl)c(Cl)c1 | . | . | . | -6% | .
CC(C)c1ccccc1-n1c(SCC(=O)c2ccc3c(c2)NC(=O)CO3)nc2ccccc2c1=O | -8% | 6% | -8% | 20% | 40µM*
CC1CCCN(C2=C(NS(=O)(=O)c3ccc(Cl)cc3)C(=O)c3ccccc3C2=O)C1 (stereo not drawn) | 6% | -13% | -5% | ? | 2.5µM*
NC(=O)c1ccc(NC(=O)Cn2ccc3cc(Cl)ccc32)cc1 | . | . | . | -16% | .
COc1ccc2nc(N/C(N)=N/C(=S)Nc3ccc(C)c(C)c3)nc(C)c2c1 | . | 3% | . | . | 17%[59 µM]
COc1ccccc1N1CCN(C(=O)NC23CC4CC(CC(C4)C2)C3)CC1 | -3% | 13% | 7% | 0% | 79µM*
COCC1(C(=O)N2CCOC(c3ccc4cc(OC)ccc4c3)C2)CCC1 (stereo not drawn) | . | . | . | 2% | .
Cc1ccc(C(=O)NCC(c2ccco2)N2CCc3ccccc32)cc1 (stereo not drawn) | -3% | . | -12% | ? | 50µM*
Cc1ccc(OCC(=O)NNC(=S)NC(=O)COc2ccccc2)cc1 | . | . | . | 11µM* | .
CCCNC(=O)Nc1ccccc1SC | -1% | -15% | -11% | -12% | 40µM*
Cc1cc(Cl)ccc1NNC(N)=S | -2% | 50µM* | ? | 12% | 20µM*
O=C(NC(=S)Nc1ccccc1N1CCCCC1)c1cccs1 | -1% | 25% | -15% | 50µM* | -28%[59 µM]
COc1ccc(C2=NS(=O)(=O)N(C)C(C(=O)NC(C)C)=C2)cc1OC | . | . | . | -4% | .
COc1ccc(O[C@H]2C=C[C@@H](c3ccccc3)O[C@H]2COC(=O)CC/C(C)=N\O[C@@H](C)CN2CCCc3nc(C)c(C)cc32)cc1 | -4% | 1% | . | . | .
O=c1c(Cl)c(Oc2ccc(C(F)(F)F)cc2)cnn1-c1ccc(C(F)(F)F)cn1 | . | . | . | -7% | .
O=C(Nc1nnc(SCC(=O)N2CCOCC2)s1)c1ccccc1 | -9% | 6% | -9% | -17% | 10µM*
Cc1cccc(NC(=S)NCCO)c1C | -1% | -5% | -28% | -17% | 15%[59 µM]
COc1ccc(C(=O)N2CCC(Oc3ncccc3C(=O)N3CCCCC3)C2)c(C)c1 (stereo not drawn) | . | . | . | 34% | .
c1ccc2c(Nc3ccc4c(c3)OCCO4)c3c(nc2c1)CCCC3 | -3% | 50µM* | 9% | -10% | ?
Cc1ccccc1N=Nc1c(O)[nH]c2ccccc12 | 0% | . | -15% | 0% | .
Cc1nc(SC2C=CS(=O)(=O)C2)n[nH]1 (stereo not drawn) | 2% | 7% | 4% | ? | 50µM*
CCC(CC)NC(=O)COc1ccc2ccc(=O)oc2c1 | . | . | . | -11% | .
COc1cccc(NC(=O)/C=C/c2ccccc2[N+](=O)[O-])c1 | 1% | -15% | -6% | -5% | ?
Cc1cc(OCC(=O)Nc2cnn(CCCC(=O)O)c2)ccc1Cl | -1% | -2% | 7% | ? | 14µM*!
SMILES | Glioma ERSR ind | Sfp inh | VDR inhibitor | 12-LOX inh | G9a block
Cc1ccc(CN2CCSc3ccc(C(=O)NCc4ccccn4)cc32)cc1 | 1% | 50µM* | 3% | -5% | 40µM*
CCOc1ccc(NS(=O)(=O)c2ccc3c(c2)N(CC(=O)OC)C(=O)CS3)cc1 | . | . | . | 9% | .
CCCCN(C)CC(O)Cn1cc(/C=C/C(=O)c2ccc(OCC)cc2)c2ccccc21 (stereo not drawn) | -11% | 45µM* | 12% | 9% | 50µM*!
C/C(=C/c1ccccc1)C(=O)N1CCN(c2ccccc2F)CC1 | 0% | -1% | -3% | 9% | ?
COC(=O)c1ccc(CSc2ccc3nnc(-c4ccccn4)n3n2)o1 | -2% | 40µM* | -5% | -5%[57.4 µM] | 45µM*
CC1(OC(=O)c2cccs2)C(=O)C=C2C=C(C3CC3)OC=C2C1=O (stereo not drawn) | -4% | ? | 3% | ? | .
Cc1c(Cl)ccc2c1NC(=O)[C@]21N[C@@H](Cc2ccccc2)[C@H]2C(=O)N(c3ccc(F)cc3)C(=O)[C@H]21 | -4% | 13% | -1% | -16% | 1.6µM*
O=C(Cn1c(=O)n(Cc2ccco2)c(=O)c2c3c(sc21)CCCC3)Nc1ccccc1 | -9% | ? | -10% | 0% | -16%[59 µM]
COc1ccc(N2C(=O)CSC2c2ccccc2[N+](=O)[O-])cc1 (stereo not drawn) | 4% | 6% | -1% | 10% | 50µM*
CCCN1C(=O)/C(=C/c2ccc(N3CCOCC3)cc2)NC1=S | -5% | 7% | -19% | ? | -4%[59 µM]
CCN(CC)c1nc2ncn(CC(=O)Nc3cc(C)cc(C)c3)c(=O)c2s1 | . | . | . | -6% | .
COC(=O)c1cc(=O)n(CCc2ccccc2F)c(=Nc2ccc(F)c(Cl)c2)s1 | ? | 3% | -5% | 7% | 40µM*
C/C(=N\Nc1ccc([N+](=O)[O-])cc1[N+](=O)[O-])C(C)C(C)C (stereo not drawn) | -2% | -2% | -5% | -11% | 10µM*
O=C1CC(c2ccc(O)c(O)c2)Oc2c1ccc(O)c2O (stereo not drawn) | 10% | 56µM* | 9% | 35µM* | -190%[59 µM]
COc1ccc(C2CC(=O)Nc3c(C(=O)O)cn(-c4ccc(F)cc4)c32)cc1O (stereo not drawn) | . | . | . | -9% | .
O=C(COc1ccccc1)NC(=S)Nc1cccc2c(O)cccc12 | 5% | . | . | 45µM* | .
CCOC(=O)c1c(C)sc2c1OC(N)=C(C#N)C21C(=O)N(C)c2ccccc21 (stereo not drawn) | . | . | . | 6% | .
Cc1ccc(OC(C)C(=O)Nc2ccc3nsnc3c2)cc1C (stereo not drawn) | . | . | . | -2% | .
Cc1ccc(-c2cc(-c3n[nH]c(=S)o3)c3ccccc3n2)cc1 | 4% | -15% | -11% | 2.2µM* | ?
CC(C)C(C(=O)O)N1C(=O)/C(=C/C=C/c2ccco2)SC1=S (stereo not drawn) | -3% | 20µM* | -31% | . | 3.5µM*
COCc1oc2c(cc(NS(=O)(=O)c3ccc(C)cc3)c3ccccc32)c1C(=O)OC | . | . | . | -20% | .
c1ccc2c(C3=NNC(=NC4CC4)SC3)c[nH]c2c1 | -13% | ? | ? | -2% | 13µM*
O=C(c1ccc(Cn2cc(Cl)cn2)o1)N1CCN(Cc2ccc3c(c2)OCO3)CC1 | -2% | -29% | -13% | . | 45µM*
NS(=O)(=O)c1ccc(CCNC(=O)c2cc(-c3ccco3)nc3ccccc23)cc1 | -1% | . | -18% | ? | ?
COc1cc(OC)cc(C(=O)N2CCN(Cc3ccc4c(c3)OCO4)CC2)c1 | -2% | ? | 4% | ? | 11µM*
O=C(Nc1cccc(Cl)c1Cl)C12CC3CC(CC(C3)C1)C2 | . | . | . | 2% | .
COc1cc(-c2nc(-c3ccccc3)c(-c3ccc(Br)cc3)[nH]2)cc(OC)c1O | 0% | . | 13% | 20µM* | 10µM*
CCN(CC(=O)Nc1c(F)cccc1F)C(=O)c1ccc(N2CCCC2)c([N+](=O)[O-])c1 | -2% | . | -11% | -2% | -38%
COc1ccc(CN(C(=O)c2cccc(C#N)c2)C(C)C2CC2)cc1 (stereo not drawn) | . | . | . | 9% | .
